Bioassay records (PubChem BioAssay)
CaV13 ICDI inh: Disruptors of the CACNA1D IQ motif to Ca2+-dependent inactivation inhibitor domain association, primary screening, Förster resonance energy transfer in intact living …; HEK cells, CFP/YFP FRET ICDI-IQ, plate reader, 10 min; percent FRET-ratio fall versus neutral wells; inhibition, % at 12.3 µM; 0.098% of 340,000 active; AID 743397;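 active means mean replicate inhibition of at least 30% and at least 1% of replicates passing that level; inconclusive means only one of the two criteria is met; inactive means neither criterion is met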;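 further: 0% = median of the neutral control wells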
GSIS activator: GLuc luminescence reporter in INS-1E cells, primary screen for activators of glucose-dependent secretion of insulin; INS-1E GLuc reporter insulin secretion, 2-3 h; activation, % at 16.6 µM; 0.61% of 370,000 active; AID 743287, 2014;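 active means lowest replicate activation of at least 40%, so every replicate reaches that level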;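 further: 0% = median of neutral control wells and 100% = median of IBMX positive control wells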
DENV2 CPE rescue: inhibitors of DENV2 cytopathic effect, primary screen, cell-based, plate reader, single concentration; CPE inhibition, % at 9.99 µM; 1.7% of 350,000 active; DENV2-infected cells, cytopathic effect rescue; in the data active means CPE inhibition above about 20%, passing the limit was not always enough; inconclusive means no clear call, values can overlap the other calls; tested in BHK-21 cells;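 further: 0% = median of neutral control wells and 100% = median of positive control wells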
ERAP1 inh: human ERAP1 aminopeptidase inhibitors, primary screen, biochemical, single point, plate reader; inhibition, % at 10.7 µM; Endoplasmic reticulum aminopeptidase 1 (Homo sapiens), Q9NZ08; 0.15% of 340,000 active; recombinant ERAP1, Leu-AMC fluorescence, 60 min;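 active means mean replicate inhibition of at least 30%, or all replicates individually reaching that 30% level; inactive means mean below 30% and not every replicate reaching it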;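 further: 0% = neutral control wells and 100% = L-leucinethiol positive control wells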
Target sequence (Q9NZ08 whole entry, looked up): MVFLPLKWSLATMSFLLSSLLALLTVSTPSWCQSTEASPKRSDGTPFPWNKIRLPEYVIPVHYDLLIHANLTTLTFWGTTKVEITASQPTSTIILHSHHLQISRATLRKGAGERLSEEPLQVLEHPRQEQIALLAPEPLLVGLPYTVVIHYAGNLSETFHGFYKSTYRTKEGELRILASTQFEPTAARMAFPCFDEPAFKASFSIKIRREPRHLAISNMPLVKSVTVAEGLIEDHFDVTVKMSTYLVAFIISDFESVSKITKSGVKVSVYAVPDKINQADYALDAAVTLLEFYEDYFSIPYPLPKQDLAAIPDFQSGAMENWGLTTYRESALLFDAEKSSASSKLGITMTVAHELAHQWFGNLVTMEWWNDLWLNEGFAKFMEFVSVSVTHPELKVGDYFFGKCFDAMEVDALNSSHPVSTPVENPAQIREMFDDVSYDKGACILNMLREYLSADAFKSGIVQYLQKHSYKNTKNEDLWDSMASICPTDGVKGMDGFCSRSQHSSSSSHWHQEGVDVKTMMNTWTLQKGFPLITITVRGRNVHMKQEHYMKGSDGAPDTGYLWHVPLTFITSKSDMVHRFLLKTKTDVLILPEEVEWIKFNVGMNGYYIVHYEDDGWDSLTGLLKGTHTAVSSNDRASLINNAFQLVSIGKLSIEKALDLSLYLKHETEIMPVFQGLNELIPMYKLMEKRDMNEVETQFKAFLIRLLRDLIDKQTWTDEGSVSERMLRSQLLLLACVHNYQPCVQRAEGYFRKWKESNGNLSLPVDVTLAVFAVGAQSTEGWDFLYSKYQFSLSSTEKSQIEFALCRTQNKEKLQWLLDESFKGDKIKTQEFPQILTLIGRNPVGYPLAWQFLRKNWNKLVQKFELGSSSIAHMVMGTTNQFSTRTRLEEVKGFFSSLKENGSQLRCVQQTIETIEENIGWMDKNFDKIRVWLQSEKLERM
rRNA inh HTS: reduced GFP signal of wild-type E. coli, primary screen, bacterial rRNA inhibitor project, GFP/RFP fluorescence, OD600, single point | E. coli WT GFP vs humanized-ribosome RFP mutants, 24 h; hits give low values; DMSO median 0, no signal -100 | GFP signal change (wild-type ribosome), % (test concentration not listed) | 1.6% of 350,000 active | AID 720706, 2013;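 active means significant combined selectivity score with lowered wild-type GFP, culture density cut under 30%, mutant RFP and density less affected; inactive means any of these conditions unmet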
PGC1a acetyl inh: inhibitors of PGC1a acetylation signal, primary screen, cell-based, U2OS, AlphaScreen, inhibitor mode | AlphaScreen anti-acetyl-lysine; with virally co-expressed GCN5 acetyltransferase | inhibition, % at 15.6 µM | 0.17% of 350,000 active;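 active means every replicate shows inhibition of at least 40%; inconclusive means mean inhibition at least 40% but some replicate below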;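 further: 0% = neutral control wells and 100% = positive control wells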
Starred values were filed as active, the others as inactive. This is a sample that favours compounds with a hit; in the whole collection about 3.2% have one here.

What do the screens show for `Cc1ccc(CN2CCN(/N=C\c3cccc([N+](=O)[O-])c3)CC2)cc1`?
CaV13 ICDI inh: -4; GSIS activator: -23; DENV2 CPE rescue: 4; ERAP1 inh: -2; rRNA inh HTS: -25*; PGC1a acetyl inh: -9

How did CCOC(=O)c1csc(NC(=O)c2cc(=O)c3ccccc3o2)n1 do in these assays?
CaV13 ICDI inh: -2; GSIS activator: -5; DENV2 CPE rescue: 6; ERAP1 inh: 4; rRNA inh HTS: -26*

Results for COC(=O)c1ccc(COc2ccc(/C=N/N3CCN(C)CC3)cc2)cc1 ?
CaV13 ICDI inh: -10; GSIS activator: 12; DENV2 CPE rescue: -2; ERAP1 inh: -1; rRNA inh HTS: 11; PGC1a acetyl inh: 1

Results for C=CCOc1ccccc1OCC(O)CNC(C)C (stereo unspecified) ?
CaV13 ICDI inh: -5; DENV2 CPE rescue: 40*; ERAP1 inh: -1; PGC1a acetyl inh: -7

How did C[C@H]1CCCCO[C@@H](CN(C)Cc2ccc(C(F)(F)F)cc2)[C@@H](C)CN([C@@H](C)CO)C(=O)c2cc(NS(C)(=O)=O)ccc2O1 do in these assays?
GSIS activator: -2; DENV2 CPE rescue: 18; rRNA inh HTS: 6; PGC1a acetyl inh: -2

What do the screens show for `COc1ccc(S(=O)(=O)N[C@H]2CC[C@@H](CC(=O)NCc3ccccc3F)O[C@H]2CO)cc1`?
GSIS activator: 2; DENV2 CPE rescue: 59*; ERAP1 inh: -2; rRNA inh HTS: 1; PGC1a acetyl inh: -5

Results for CNc1ccccc1C(=O)OCC(=O)c1ccccc1 ?
DENV2 CPE rescue: 32*; ERAP1 inh: 1; PGC1a acetyl inh: 4

Results for OCC#CCSc1nnc(-c2cccc3ccccc23)o1 ?
CaV13 ICDI inh: -7; DENV2 CPE rescue: 93*; ERAP1 inh: 3; rRNA inh HTS: -27; PGC1a acetyl inh: 7

How did COc1ccc2c3c(n(C)c2c1)[C@H](CO)N(C)CC31CN(C(=O)Nc2cccc(F)c2)C1 do in these assays?
GSIS activator: -16; DENV2 CPE rescue: 6; rRNA inh HTS: -5; PGC1a acetyl inh: -1

How did OC[C@H]1[C@H](c2ccc(C#CC3CCCC3)cc2)[C@H]2CN(CCC(F)(F)F)CCCCN21 do in these assays?
GSIS activator: 33; DENV2 CPE rescue: -9; ERAP1 inh: 0; rRNA inh HTS: -57; PGC1a acetyl inh: -20

What do the screens show for `Cc1ccc(S(=O)(=O)Nc2ccc3c(c2)CC(=O)N([C@@H](C)CO)C[C@H](C)[C@@H](CN(C)C)O3)cc1`?
GSIS activator: 5; DENV2 CPE rescue: 9; ERAP1 inh: 2; rRNA inh HTS: -2; PGC1a acetyl inh: 2

What do the screens show for `COc1ccc(S(=O)(=O)Nc2ccc3c(c2)C(=O)N([C@H](C)CO)C[C@H](C)[C@@H](CN(C)S(C)(=O)=O)OCCCC[C@H](C)O3)cc1`?
GSIS activator: 12; DENV2 CPE rescue: 9; ERAP1 inh: 1; rRNA inh HTS: -2; PGC1a acetyl inh: 20

What do the screens show for `CC1CCN(Cc2ccc(NC(=O)CC3Oc4ccccc4NC3=O)cc2)CC1` (stereo unspecified)?
CaV13 ICDI inh: 52*; GSIS activator: -2; DENV2 CPE rescue: -2; rRNA inh HTS: 7; PGC1a acetyl inh: -8

What do the screens show for `C[C@@H]1CCCCO[C@H](CN(C)Cc2ccc(C(=O)O)cc2)[C@@H](C)CN([C@@H](C)CO)C(=O)c2cc(NS(C)(=O)=O)ccc2O1`?
GSIS activator: 25; DENV2 CPE rescue: 5; ERAP1 inh: 1; rRNA inh HTS: 2; PGC1a acetyl inh: -4

Results for COc1cc(N2C(=O)C=CC2=O)ccc1N1C(=O)C=CC1=O ?
CaV13 ICDI inh: -6; DENV2 CPE rescue: 0; ERAP1 inh: 48*; rRNA inh HTS: 1; PGC1a acetyl inh: -15

How did O=C(C[C@H]1C[C@H]2c3cc(NC(=O)NC4CCCCC4)ccc3O[C@H]2[C@H](CO)O1)NCC(F)(F)F do in these assays?
GSIS activator: 12; DENV2 CPE rescue: 49*; ERAP1 inh: 0; rRNA inh HTS: 3; PGC1a acetyl inh: 5

How did CNC[C@H]1Oc2ccc(N(C)C)cc2C(=O)N([C@@H](C)CO)C[C@@H]1C do in these assays?
GSIS activator: 8; DENV2 CPE rescue: 10; ERAP1 inh: -2; rRNA inh HTS: 6; PGC1a acetyl inh: 0

What do the screens show for `CCCC(=O)N1CCC2(CC1)CN(S(C)(=O)=O)[C@H](CO)c1c2c2ccc(OC)cc2n1C`?
GSIS activator: 26; DENV2 CPE rescue: 59*; rRNA inh HTS: -6; PGC1a acetyl inh: 4

How did CCOC(=O)C1CCN(C2=NC(=O)/C(=C/c3ccccc3OC)S2)CC1 do in these assays?
CaV13 ICDI inh: -18; GSIS activator: -9; DENV2 CPE rescue: 3; ERAP1 inh: 0; rRNA inh HTS: -24*; PGC1a acetyl inh: -15

Results for COc1ccc(NC(=O)Nc2ccc3c(c2)C(=O)N([C@@H](C)CO)C[C@@H](C)[C@H](CN(C)S(=O)(=O)c2ccc(OC)cc2)O3)cc1 ?
GSIS activator: -8; DENV2 CPE rescue: 28*; ERAP1 inh: 3; rRNA inh HTS: -7; PGC1a acetyl inh: -6

Results for CCN(c1ccccc1)S(=O)(=O)c1ccc(C(=O)N2CCOCC2)cc1 ?
CaV13 ICDI inh: -4; GSIS activator: 11; DENV2 CPE rescue: -2; ERAP1 inh: -10; rRNA inh HTS: 15; PGC1a acetyl inh: 0

What do the screens show for `COCC(=O)Nc1ccc2c(c1)C(=O)N(C)C[C@H](OC)[C@@H](C)CN(C(=O)c1ccccn1)[C@@H](C)CO2`?
GSIS activator: -11; DENV2 CPE rescue: 16; ERAP1 inh: 4; rRNA inh HTS: -1; PGC1a acetyl inh: -8

What do the screens show for `CCCN1[C@@H]2Cn3c(ccc(-c4cccc(F)c4)c3=O)[C@H]1[C@@H](C(=O)N(C)C)[C@@H]2CO`?
GSIS activator: 1; DENV2 CPE rescue: -2; ERAP1 inh: 0; rRNA inh HTS: 3; PGC1a acetyl inh: 4

How did CCN(CC)CCCNc1nc(-c2ccccc2)nc2ccccc12 do in these assays?
CaV13 ICDI inh: -3; PGC1a acetyl inh: 4

What do the screens show for `Cc1cccc(NC(=O)NNC(=O)c2ccc3ccccc3c2O)c1`?
GSIS activator: 8; DENV2 CPE rescue: -9; ERAP1 inh: -4; rRNA inh HTS: -12; PGC1a acetyl inh: 4

How did Oc1cccc(C=Nc2cccc3ccccc23)c1O do in these assays?
CaV13 ICDI inh: -22; GSIS activator: -8; DENV2 CPE rescue: -3; ERAP1 inh: -3; rRNA inh HTS: -32*

Results for COc1cc(NC(=O)c2cccc3c2C(=O)N(C2CCCCC2)C3)cc(OC)c1OC ?
CaV13 ICDI inh: -15; GSIS activator: -26; DENV2 CPE rescue: 5; ERAP1 inh: 3; rRNA inh HTS: -41*; PGC1a acetyl inh: 9
